Reference: PubChem BioAssay (NCI)
The panel holds about 83,000 compounds, 20% with a hit somewhere; the sample as a whole holds those more often.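 A percent growth of 40 corresponds to 60% growth inhibition; 0 means no net growth; -100 means all cells died. Active threshold: below 10.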 Unmarked numbers belong to inactive results. Activity calls are given as the source filed them.

Key:
Assay in all cases: NCI-60 one-dose screen, 48 h (100 = growth as untreated, 0 = no growth, -100 = all killed)
Conditions in all cases: 10 µM
EKVX NSCLC = tested on: EKVX NSCLC
SN12C renal = tested on: SN12C renal
TK-10 renal = tested on: TK-10 renal
ACHN renal = tested on: ACHN renal
CAKI-1 renal = tested on: CAKI-1 renal
MOLT-4 leukemia = tested on: MOLT-4 leukemia
SR leukemia = tested on: SR leukemia
OVCAR-8 ovarian = tested on: OVCAR-8 ovarian
OVCAR-5 ovarian = tested on: OVCAR-5 ovarian
OVCAR-4 ovarian = tested on: OVCAR-4 ovarian
SK-OV-3 ovarian = tested on: SK-OV-3 ovarian
IGROV1 ovarian = tested on: IGROV1 ovarian
OVCAR-3 ovarian = tested on: OVCAR-3 ovarian
HS 578T breast = tested on: HS 578T breast
NCI/ADR-RES ovarian = tested on: NCI/ADR-RES ovarian
T-47D breast = tested on: T-47D breast
CCRF-CEM leukemia = tested on: CCRF-CEM leukemia
UO-31 renal = tested on: UO-31 renal
A498 renal = tested on: A498 renal
RPMI-8226 leukemia = tested on: RPMI-8226 leukemia

Compound	growth (EKVX NSCLC)	growth (SN12C renal)	growth (TK-10 renal)	growth (ACHN renal)	growth (CAKI-1 renal)	growth (MOLT-4 leukemia)	growth (SR leukemia)	growth (OVCAR-8 ovarian)	growth (OVCAR-5 ovarian)	growth (OVCAR-4 ovarian)	growth (SK-OV-3 ovarian)	growth (IGROV1 ovarian)	growth (OVCAR-3 ovarian)	growth (HS 578T breast)	growth (NCI/ADR-RES ovarian)	growth (T-47D breast)	growth (CCRF-CEM leukemia)	growth (UO-31 renal)	growth (A498 renal)	growth (RPMI-8226 leukemia)
N#Cc1cc(-c2cc3ccccc3o2)oc1N	-26.4% (active)	8.73% (active)	11.9%	1.36% (active)	-10.4% (active)	-12.4% (active)	-23.5% (active)	4.89% (active)	20.9%	20.5%	17.3%	7.67% (active)	-7.74% (active)	-37.9% (active)	11.1%	27.9%				
CC1(O)CCC2CC3OC3(C)CCC3OC3(C)CCC1C2(C)C (stereo unspecified)	93.5%	104%	109%	102%	100%	104%	116%	83%	109%	109%	104%	89.5%	69.4%	89.4%	109%	104%	267%			
CCCC(F)C(=O)O (stereo unspecified)		100%	98%	106%	86.2%	93%	91.2%	98.2%	115%	106%	98.3%	107%	116%	100%	108%		94.5%	77.7%	98.5%	98.4%
